Bm FixLJ act = activators of Burkholderia fixLJ two-component system; B. multivorans fixK-promoter GFP reporter, 18 h; hits give high values; z-score (no concentration beside the values); 29,000 compounds, 0.3% hits;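 active = replicate mean overnight rise in green fluorescent reporter signal, 3 or more SD over negative controls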
Starred values were filed as active, the others as inactive. The sample as a whole holds a higher share of hits than the screen did.

SMILES	Bm FixLJ act
c1ccc(C2(c3nc(C4(N5CCOCC5)CCCCC4)n[nH]3)CC2)cc1	-0.71
COc1cccc(-n2c(/C=C\c3ccc(Cl)cc3)nc3ccccc3c2=O)c1	0.01
Cc1ccccc1-n1c(/C=C/c2c(C)[nH]c3ccccc23)nc2ccccc2c1=O	-0.55
Cc1nc(CC(=O)N2CCN(Cc3nonc3C)CC2)cs1	0.74
Cc1ccccc1-n1c(/C=C/c2ccc(N(C)C)cc2)nc2ccccc2c1=O	21*
